Only a sample is shown.
aSyn 5UTR act = Activators via SNCA 5'UTR binding, MLPCN | 7.1% of 300,000 active | alpha-synuclein 5'UTR reporter, activators screen | AID 1814 | activity score, % (tested at 7.5 µM), hits read low; in the data active = activity score below about -60%
* = called active by the depositor.

SMILES | aSyn 5UTR act
O=C(NC(NC(=S)N1CCOCC1)C(Cl)(Cl)Cl)c1ccc(Cl)cc1 (centres undefined) | 66.1
COc1cc(C(=O)N/N=C/c2cn(Cc3ccccc3)c3ccccc23)ccc1O | 57.2
CCOc1ccc2nc(NC(=O)C3(C)CC3(Br)Br)sc2c1 (centres undefined) | -128.0*
O=c1c2cc(-c3ccccc3)sc2ncn1/N=C/c1ccco1 | -140.3*
C=CCN(C(=O)CSC1=NC(=O)CN1C(C)=O)c1nc(C)c(-c2ccccc2)s1 | -118.0*
O=C(NCc1nc2ccccc2[nH]1)c1cccs1 | -63.6*
Cc1c(Br)c(O)c(Br)c(O)c1/C=N/n1c(-c2ccccc2)n[nH]c1=S | 61.9
COc1ccc(-c2nn(-c3ccccc3)cc2CO)cc1 | -86.2*
CN(C)S(=O)(=O)c1cccc(NC(=O)/C=C/c2ccccc2[N+](=O)[O-])c1 | -65.4*
O=C(Nc1nc(-c2ccccn2)cs1)C1CC1 | -110.7*
COc1ccccc1-c1nc(-c2ccncc2)no1 | -122.6*
COCC1CCCN(C(=O)c2cc(COc3ccc(C(C)=O)cc3)on2)C1 (centres undefined) | -149.0*
COc1ccc(OC)c(NS(=O)(=O)c2ccc(SC)cc2)c1 | -161.0*
CCOc1ccc(N/C=C/C(=O)c2ccc(OC)cc2)c([N+](=O)[O-])c1 | -118.2*
Cc1ccn2c(=O)nc(SCC(=O)c3ccccc3)nc2c1 | -76.0*
OCc1ccc(O)c2ncccc12 | 65.6
O=C(Nc1ccc2c(c1)OCO2)c1ccc(Cl)nc1 | -89.8*
Cc1ccc(C(=O)Nc2ccc3c(c2)OCO3)cc1S(=O)(=O)N1CCCC1 | -113.5*
COc1ccc(NC(=S)NCCCCCC(=O)C[N+](=O)[O-])cc1 | -81.8*
CCOc1cc(C(=O)N/N=C/C(Br)=C/c2ccccc2)cc(OCC)c1OCC | 104.5
Cc1cccc(NC(=O)c2ccccc2OCC(=O)c2ccc(F)cc2)c1 | 29.8
Clc1ccc(-n2nnc(-c3cccnc3Cl)n2)cn1 | -130.1*
CC(=O)Oc1cc(OC(C)=O)c2c(=O)c(-c3ccc4c(c3)OCCCO4)c(C)oc2c1 | -88.2*
CCc1ccc(C(=O)Nc2nc3ccccc3[nH]2)cc1 | 87.9
Cn1ccsc1=NC(=O)c1cccc(C#N)c1 | -86.1*
SMILES | aSyn 5UTR act
c1ccc2c(c1)CC/C2=N/Nc1nc2ccccc2[nH]1 | -174.3*
CC(=O)Nc1cccc(C(=O)/C=C/c2ccc[nH]2)c1 | -90.0*
Cc1ccc(CN2C3CCCC2CC(NC(=O)c2ccc(C)cc2)C3)cc1 (centres undefined) | -163.5*
O=c1cc(NCCc2ccccc2)c2ccccc2o1 | -130.4*
CNc1cnn(-c2ccc(C)cc2)c(=O)c1Cl | -86.2*
CCCCCOc1ccc(CSc2ncn[nH]2)cc1 | -86.8*
CC(C)(C)c1ccc(/C=C2\SC(=O)N(CCNC(=O)c3cccc(S(=O)(=O)N4CCOCC4)c3)C2=O)cc1 | -89.2*
COC(=O)/C(=C\C(=O)c1ccccc1)Nc1ccc(OC)cc1 | -93.0*
COc1ccc(-c2csc(NC(=O)C3=COCCO3)n2)c(OC)c1 | -86.3*
Fc1ccc(-c2nnc(-c3ccc(F)cc3)o2)cc1 | -185.4*
N#Cc1ccccc1OCC(=O)Nc1ccc2c(c1)OCCCO2 | -159.7*
CN(C(=O)COC(=O)c1ccc(Cl)cc1N)C1CCCCC1 | -81.8*
COc1ccc(Nc2nc(N)nc(CSC(=S)N3CCOCC3)n2)cc1 | -87.1*
O=C(c1ccco1)N1CCN(c2nc3ccsc3c(=O)s2)CC1 | -97.7*
Cn1c(=NC(=O)COc2ccccc2)sc2ccccc21 | -148.2*
Cc1cccc(-n2cc(-c3ccc([N+](=O)[O-])cc3)[nH]c2=S)c1 | -80.2*
CCOc1ccc(-c2cc(CCCC(=O)Nc3cc(OC)ccc3OC)no2)cc1 | 82.6
Cc1cc(C)c2c3c(sc2n1)C(c1cccc(F)c1)C(C#N)=C(N)O3 (centres undefined) | -76.0*
CCn1c(O)c(C=Nc2ccccc2)sc1=O | -101.3*
CCOC(=O)c1sc(=NC(=O)c2cccc(C)c2)n(C)c1C | -151.4*
Cc1ccc(NC(=O)CCn2nnc3ccccc32)cc1 | -84.2*
COc1ccc(C)cc1NC(=O)c1cc2ccccc2o1 | -146.8*
O=C(Nc1nccs1)OCc1ccccc1 | -80.1*
Cc1ccc(C(=O)c2cc3ccccc3o2)cc1 | -169.8*
COc1ccc2nc(N3CCCC(C(=O)NCCc4ccc(OC)c(OC)c4)C3)sc2c1 (centres undefined) | -86.8*
SMILES | aSyn 5UTR act
COc1cccc(Nc2nnc(SCc3nc4ccccc4s3)s2)c1 | -207.9*
CC1(C)Cc2nc3sc4c(=O)n(CC(=O)NCc5ccco5)cnc4c3cc2CO1 | -99.9*
CCc1nc2oc3ccc(C)cc3c(=O)c2cc1C(=O)OC | -201.0*
COc1ccc(-c2nc3cccc(C)n3c2NCC2CCCO2)cc1O (centres undefined) | -99.4*
O=C(/C=C/c1ccc(Cl)cc1)N1CCOCC1 | -75.6*
O=C(NNC(=O)c1ccccc1O)c1cc2ccccc2o1 | -86.0*
c1ccc(CSc2nnc(-c3c[nH]c4ccccc34)o2)cc1 | -151.5*
O=C(Nc1ccc(NC(=O)c2cccs2)cn1)c1ccccc1 | -134.1*
N/C(=N\OC(=O)Cc1cccs1)c1ccccc1 | -213.9*
O=C(CC1CCCC1)Nc1ccc(Br)cc1 | -137.7*
CCOc1cc(CNc2ccc3c(c2)OCCO3)cc(Br)c1OC | 95.4
O=C(c1ccco1)N1CCN(c2ccc(Cl)cc2)CC1 | -130.4*
Cc1cc2ccccc2n1CCNC(=O)c1cccs1 | -121.3*
COc1ccc(C(=O)/C=C2\Sc3ccccc3N2C)cc1 | -179.5*
Cc1ccc(-c2nn(-c3ccccc3)cc2CO)cc1 | -103.6*
COc1ccc(C(=O)Cc2ccc(OC)c(OC)c2)cc1 | -109.4*
COC(=O)c1sc(-c2ccc(Cl)cc2)cc1N | -101.1*
O=C(Nc1ccc(N2CCCC2)cc1)c1cc2ccccc2o1 | -131.1*
C/C(=N\Nc1nc(-c2ccccc2O)nc2ccccc12)c1ccccc1 | -90.9*
CCOC(=O)C(C(=O)OCC)C1N=C(N)N=C2Oc3ccccc3N21 (centres undefined) | -163.1*
COc1cccc(C(=O)/C=C/Nc2cc(C)ccc2O)c1 | -260.9*
O=C(NCc1cc2ccccc2[nH]1)c1ccccc1F | -80.9*
CN1CCN(c2ccc(NC(=O)c3ccccc3Br)cc2)CC1 | -119.8*
CC(C)COc1ccc(-c2cc(C(=O)NN)[nH]n2)cc1 | -83.0*
CN1CCCC1CCNc1ccc2c(=O)c3ccccc3oc2c1 (centres undefined) | -129.5*
SMILES | aSyn 5UTR act
CCOC(=O)C(C(=O)OCC)C1OC(=O)c2cc3c(cc21)C(=O)OC3C(C(=O)OCC)C(=O)OCC (centres undefined) | -77.3*
O=C(Nc1ccc2c(c1)OCO2)c1cccc(S(=O)(=O)N2CCCC2)c1 | -103.8*
CCOC(=O)c1cnc(Nc2ccccc2)nc1C(F)(F)F | -89.2*
COc1cccc(N2CCN(C(=O)c3ccc(CS(=O)c4ccc(C)cc4)o3)CC2)c1 (centres undefined) | 96.6
CCCNC(=O)c1oc2ccc3c(c2c1C)C=CC(C)(C)O3 | -90.2*
COc1cc(C(=O)Oc2c(CN3CCOCC3)cc(Cl)c3cccnc23)cc(OC)c1OC | 78.5
COc1ccc2nc(C)cc(Nc3ccc(N4CCN(C)CC4)cc3)c2c1 | -87.2*
CCN(CC)CC(=O)Nc1ccc(C)cc1Br | -76.7*
CN1Cc2cc(C(=O)c3cc(Cl)cc(CSc4ncccn4)c3O)cnc2NC1=O | 78.7
CSc1ccccc1OCc1cc(C(=O)NC(C)c2cnn(C)c2)no1 (centres undefined) | -61.7*
O=C(Nc1ccc(Cl)cc1)c1ccc2c(=O)n3c(nc2c1)CCCCC3 | -119.9*
CC(C)(C)C(=O)NC(=S)NNC(=O)c1ccc(-c2ccccc2)cc1 | 66.9
CCCCNC(=O)Nc1nc2ccc(CC)cc2s1 | -123.8*
O=c1c(/C=C(\O)c2ccccc2)nc2ccccc2n1-c1ccccc1 | -127.0*
COc1ccc(/C=C2\CCC/C(=C\C=N\N(C)C)C2=O)cc1 | -427.3*
Oc1c(Cl)cc(Cl)cc1C=Nc1ccc2c(c1)OCCO2 | -63.0*
CC1(C)C=Cc2cc(-c3coc4cc(O)cc(O)c4c3=O)cc(O)c2O1 | -149.4*

Bioassay records: PubChem BioAssay, Broad Institute
